Assay [1] can be described thus: qHTS RealTime-Glo MT Cell Viability Assay in HEK293 cells - 16 hour (AID 1224872). Note: top concentration of the series differs between compounds; nearly all actives have a fitted effect of over 50% in size. Put shortly: (§1)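 Reads taken at 0, 8, 16, 24, 32 and 40 h from the same wells. HEK293 cells (600/well) carried RealTime-Glo reagents from seeding, with compound added after a 5 h settle at 37 C.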
On the technique in general: In qHTS, concentration-response curves come from the screen itself.

A short description of assay [2]: qHTS RealTime-Glo MT Cell Viability Assay in HepG2 cells - 8 hour (AID 1224873). Note: nearly all actives have a fitted effect of over 55% in size. Summed up: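 Real-time viability: cells seeded at 600 per well together with NanoLuc and cell-permeant prosubstrate, compounds added after 5 h incubation. Luminescence tracked at 0, 8, 16, 24, 32 and 40 h of exposure.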
Assay [3] is described as follows: qHTS RealTime-Glo MT Cell Viability Assay in HEK293 cells - 40 hour (AID 1224874). Note: nearly all actives have a fitted effect of over 50% in size. The note with it: RealTime-Glo luminescence; max response: stronger effect = lower value. Summed up:
(§2)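 600 HEK293 cells per well, dispensed already mixed with RealTime-Glo MT reagents. Compound dosing came 5 h later. The same wells were read for luminescence at 0, 8, 16, 24, 32 and 40 h of exposure at 37 C.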

Assay [4] is described as follows: A CellTox Green Cytotoxicity Assay to monitor cytotoxicity in HEK293 cells - 24 hour (AID 1224875). Note: series mostly up to about 77 µM; nearly all actives have a fitted effect of over 45% in size. Put shortly:
(§3)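 Dead-cell fluorescence measured kinetically: asymmetric cyanine dye, HEK293, 600 cells/well, 5 h settle, 23 nL cpd/DMSO, 37 C, reads 0–40 h every 8 h.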

Assay [5] is described as follows: A CellTox Green Cytotoxicity Assay to monitor cytotoxicity in HepG2 cells - 16 hour (AID 1224876). Note: nearly all actives have a fitted effect of over 45% in size. Summed up:
(§4)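 First, HepG2 cells (600/well) mixed with reagent were plated; second, after 5 h at 37 C they received compounds via pintool; third, fluorescence was measured at 0 h through 40 h at 8 h intervals.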

Assay [6] is described as follows: qHTS RealTime-Glo MT Cell Viability Assay in HepG2 cells - 32 hour (AID 1224877). Note: nearly all actives have a fitted effect of over 55% in size. Summed up:
(§5)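 HepG2 suspension premixed with RealTime-Glo reagents is plated at 600 cells per well and left 5 h at 37 C/5% CO2. Compounds in DMSO then go in, and bioluminescence reflecting viable cell number is recorded over 40 h.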

Assay [7] in a line: qHTS RealTime-Glo MT Cell Viability Assay in HEK293 cells - 0 hour (AID 1224880). Note: top concentration of the series differs between compounds; nearly all actives have a fitted effect of over 45% in size. Put shortly: as §2
A short description of assay [8]: A CellTox Green Cytotoxicity Assay to monitor cytotoxicity in HEK293 cells - 32 hour (AID 1224881). Note: nearly all actives have a fitted effect of over 40% in size. Note: potency is the fitted concentration of half-maximal effect. Put shortly: as §3
A short description of assay [9]: A CellTox Green Cytotoxicity Assay to monitor cytotoxicity in HepG2 cells - 0 hour (AID 1224882). Note: nearly all actives have a fitted effect of over 35% in size. Summed up: as §4
The nature of assay [10]: A CellTox Green Cytotoxicity Assay to monitor cytotoxicity in HepG2 cells - 32 hour (AID 1224883). Note: nearly all actives have a fitted effect of over 50% in size. Summed up: as §4
Assay [11] can be described thus: A CellTox Green Cytotoxicity Assay to monitor cytotoxicity in HEK293 cells - 8 hour (AID 1224884). Note: nearly all actives have a fitted effect of over 35% in size. Summed up: as §3
Assay [12] in a line: qHTS RealTime-Glo MT Cell Viability Assay in HepG2 cells - 16 hour (AID 1224885). Note: nearly all actives have a fitted effect of over 50% in size. Summed up:
as §5

Assay [13] is described as follows: qHTS RealTime-Glo MT Cell Viability Assay in HEK293 cells - 24 hour (AID 1224886). Put shortly: as §1
Assay [14] can be described thus: qHTS RealTime-Glo MT Cell Viability Assay in HEK293 cells - 8 hour (AID 1224887). Summed up: as §2
A short description of assay [15]: A CellTox Green Cytotoxicity Assay to monitor cytotoxicity in HEK293 cells - 16 hour (AID 1224888). Note: nearly all actives have a fitted effect of over 35% in size. Put shortly:
as §3

Assay [16] can be described thus: qHTS RealTime-Glo MT Cell Viability Assay in HepG2 cells - 0 hour (AID 1224889). Note: nearly all actives have a fitted effect of over 50% in size. Put shortly: as §5
Assay [17] can be described thus: A CellTox Green Cytotoxicity Assay to monitor cytotoxicity in HepG2 cells - 8 hour (AID 1224890). Note: nearly all actives have a fitted effect of over 45% in size. Summed up:
as §4

Assay [18] is described as follows: qHTS assay to identify small molecule antagonists of the estrogen receptor alpha (ER-alpha) signaling pathway using the BG1 cell line in the presence of 0.1 nM 17-beta-estradiol - cell viability counter screen (AID 1259241). Note: nearly all actives have a fitted effect of over 40% in size. Summed up: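 Cells were plated and left 24 hr, compounds in DMSO were pinned in, 17beta-estradiol was added to 0.1 nM final, and after 22 hr CellTiter-Fluor reagent was added for 30 min before fluorescence was read.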

The nature of assay [19]: A CellTox Green Cytotoxicity Assay to monitor cytotoxicity in HepG2 cells - 24 hour (AID 1224878). Note: nearly all actives have a fitted effect of over 45% in size. Put shortly:
as §4

Assay [20] in a line: A CellTox Green Cytotoxicity Assay to monitor cytotoxicity in HepG2 cells - 40 hour (AID 1224879). Note: nearly all actives have a fitted effect of over 40% in size. Note: potency is the fitted concentration of half-maximal effect. Put shortly: as §4

The structures appear in SMILES notation. Where “and” joins values, the source holds several entries; their conditions need not be identical. Equal entries are not always repeated. Records with an inconclusive call do not appear. The source holds several records for some structures; these can differ, active in one and inactive in another. Calls of active or inactive are those of the source. Calls come from the whole dose curve; as a rule, active = well fitted curve in the direction sought with a large enough effect in the repeat runs; inconclusive = weak or mixed curves; inactive = no such curve, though single readings can be large; an effect the other way counts as inactive or inconclusive.
% is set by controls: 0 for no effect and ±100 for the full control effect.

On to `C=C(C)C(=O)OCC(CC)CCCC` (stereo not given), for which the result in assay [1], in [2], in [6], in [7], in [12] and in assay [13] was inactive. In addition, the outcome in assay [14], in assay [16] and in assay [18] was inactive. Moreover, the max response in assay [3] was 1.51% (inactive). The Potency entry in [4], in [5], in assay [8], in assay [9], in assay [10] and in assay [11] was “inactive” in each case. Besides, the Potency entry in assay [15] and in assay [17] was “inactive” each time.

For `Cc1cc(Cl)ccc1OC(C)C(=O)O` (stereo not given), the compound was classed as inactive in [1], in assay [2], in assay [6], in assay [7], in [12] and in assay [13]. For the same compound, the compound was called inactive in assay [14], in assay [16] and in assay [18]. In assay [3], the max response was 3.64% (inactive) and -1.48% (inactive). Moreover, the Potency result in assay [4], in [5], in assay [8], in assay [9], in assay [10] and in [11] was “inactive” in each case. In addition, the Potency entry in assay [15] and in assay [17] was “inactive” each time.

As to `C[C@]12CC[C@H](O)CC1=CC[C@@H]1[C@@H]2CC[C@]2(C)C(=O)CC[C@@H]12`, the compound was called inactive in [1], in [2], in assay [6], in [7], in [12] and in assay [13]. The call in assay [14], in assay [16] and in assay [18] was inactive. The max response in assay [3] is -15.5% (inactive). In addition, the Potency entry in [4], in [5], in [19], in assay [8], in assay [9] and in assay [10] was “inactive” each time. The Potency entry in assay [11], in assay [15] and in assay [17] was “inactive” throughout. For the same compound, the Potency in assay [20] was 49 µM (active) and inactive.

Take `CN(C)C(=O)C(c1ccccc1)c1ccccc1`: the compound was classed as inactive in assay [1], in [2], in assay [6], in assay [12], in assay [13] and in [14]. The compound was called inactive in [16] and in assay [18]. In addition, the max response in [3] is 1.04% (inactive) and -0.357% (inactive). Also, the Potency result in assay [5], in [19], in assay [20], in assay [8], in [9] and in assay [10] was “inactive” each time. The Potency result in [11], in assay [15] and in [17] was “inactive” throughout.

`N#Cc1cccc(C#N)c1`: the compound was called inactive in assay [1], in assay [2], in [6], in assay [7], in [12] and in [13]. Moreover, the compound was called inactive in assay [14], in assay [16] and in [18]. The max response in assay [3] was 2.43% (inactive) and 3.42% (inactive). For the same compound, the Potency result in assay [4], in assay [8], in assay [9], in assay [10], in assay [11] and in assay [15] was “inactive” in each case. For the same compound, the Potency entry in assay [17] was “inactive”.

As to `CN(C)NC(=O)CCC(=O)O`, the result in assay [1], in assay [2], in assay [6], in [7], in assay [12] and in assay [13] was inactive. For the same compound, the compound was called inactive in assay [14], in assay [16] and in assay [18]. In assay [3], the max response was 2.52% (inactive) and 2.58% (inactive). For the same compound, the Potency entry in [4], in assay [20], in [8], in assay [9], in assay [10] and in assay [11] was “inactive” in each case. Moreover, the Potency result in assay [15] and in assay [17] was “inactive” throughout.

For the compound `Oc1c(Br)cc(Br)cc1Br`, the compound was classed as inactive in assay [1], in [2], in assay [6], in [7], in [12] and in assay [13]. Moreover, the result in assay [14], in assay [16] and in assay [18] was inactive. Besides, the max response in assay [3] was -1.22% (inactive). In addition, the Potency result in assay [4], in assay [8], in assay [9], in [10], in assay [11] and in [17] was “inactive” each time.

For `C=CC(=O)OCC(CC)CCCC` (stereo not given), the result in assay [1], in assay [2], in [6], in assay [12], in assay [13] and in assay [14] was inactive. The result in [16] and in assay [18] was inactive. Further, the max response in [3] was 13.3% (inactive). In addition, the Potency result in assay [5], in assay [19], in assay [20], in assay [8], in assay [9] and in [10] was “inactive” in each case. The Potency entry in assay [17] was “inactive”.

Turning to `OCC(O)CCl` (stereo not given), the compound was called inactive in assay [1], in [2], in [6], in assay [12], in [13] and in assay [14]. Moreover, the compound was called inactive in [16] and in assay [18]. Also, in assay [3], the max response is -3.2% (inactive) and 0.258% (inactive). Also, the Potency entry in [4], in assay [19], in [20], in assay [8], in assay [9] and in assay [10] was “inactive” each time. The Potency entry in [11] and in [17] was “inactive” in each case.

Take `CC(=O)/C=C/c1ccccc1`: the call in assay [1], in assay [2], in assay [6], in assay [12], in assay [13] and in assay [14] was inactive. The outcome in assay [16] and in [18] was inactive. In addition, in assay [3], the max response is 7.83% (inactive) and 3.04% (inactive) and 5.74% (inactive). For the same compound, the Potency result in [4], in [19], in assay [20], in [8], in assay [9] and in assay [10] was “inactive” in each case. Besides, the Potency result in assay [17] is “inactive”.

For the compound `O=[N+]([O-])c1cc([As](=O)(O)O)ccc1O`, the result in assay [1], in assay [2], in assay [6], in assay [12], in assay [13] and in assay [14] was inactive. Moreover, the call in assay [16] and in assay [18] was inactive. In addition, the max response in assay [3] is 6.64% (inactive) and -3.36% (inactive) and 2.24% (inactive). The Potency result in assay [5], in assay [19], in [20], in [8], in assay [9] and in assay [10] was “inactive” in each case. Also, the Potency entry in assay [11], in assay [15] and in assay [17] was “inactive” in each case.

In the case of `Clc1cnc(Oc2ccc(Oc3ncc(Cl)cc3Cl)cc2)c(Cl)c1`, the compound was classed as inactive in [1], in assay [2], in [6], in [7], in assay [12] and in assay [13]. In addition, the result in assay [14], in [16] and in assay [18] was inactive. Moreover, in assay [3], the max response is -4.51% (inactive) and -10.8% (inactive). The Potency entry in assay [5], in assay [19], in [9], in assay [10] and in assay [17] was “inactive” throughout. In assay [8], the Potency was 27.5 µM (active).

For `Cc1cc(O)ccc1Cl`, the outcome in [1], in assay [2], in assay [6], in [7], in assay [12] and in assay [13] was inactive. Further, the result in assay [14], in [16] and in assay [18] was inactive. Also, in assay [3], the max response is -0.728% (inactive) and -2.63% (inactive) and 0.546% (inactive). The Potency entry in [5], in [19], in [20], in [8], in assay [9] and in assay [10] was “inactive” throughout. Besides, the Potency entry in [11], in [15] and in assay [17] was “inactive” in each case.

`N#Cc1ccccn1`: the result in assay [1], in [2], in assay [6], in assay [7], in [12] and in [13] was inactive. In addition, the compound was classed as inactive in assay [14], in assay [16] and in assay [18]. The max response in assay [3] is -0.449% (inactive) and 4.77% (inactive). For the same compound, the Potency result in assay [5], in assay [19], in assay [8], in assay [9], in [10] and in assay [11] was “inactive” in each case. Further, the Potency result in assay [15] and in assay [17] was “inactive” in each case.

Values taken from PubChem BioAssay (Tox21).
